Test results: the supplement of paper PMC6555819

How the values were obtained:
Test in all cases: PBM binding z-score (relative to random genomic background probes); higher = stronger binding; sequences stand for … in GC…GCGATTGACAGCGTAGAATGAAGG
[1] = test system: PPARg:RXRa DBDmut IVT, anti-RXR (DBD mutation: RXRa K156A/R161A, NR concentration 270 nM, RXRa partner concentration 90 nM)
How it was run: (§1)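 Custom Agilent 4×180K protein-binding microarrays carried double-stranded probes. Their 34-nt variable regions held direct-repeat seeds, single-nucleotide variants, half-site ablations and random human genomic background sequences. Arrays were incubated 1 h with ligand-free nuclear receptor dimers in PBS pH 7.4, 2% milk, 0.02% Triton X-100, 1 mM DTT, 0.2 mg/mL BSA and 0.4 mg/ml salmon testes DNA. Antibodies against each partner (one per run) detected binding, and scanned fluorescence was regression-normalized. Binding z-scores use random background probes as reference.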

[2] = test system: PPARg:RXRa IVT, anti-PPARg (NR concentration 270 nM, RXRa partner concentration 90 nM)
How it was run: as §1

[3] = test system: PPARg DBDmut:RXRa IVT, anti-PPARg (DBD mutation: PPARg1 K132A/R137A, NR concentration 270 nM, RXRa partner concentration 90 nM)
How it was run: as §1

[4] = test system: PPARg DBDmut IVT, anti-PPARg (DBD mutation: PPARg1 K132A/R137A, NR concentration 270 nM)
How it was run: as §1

[5] = test system: PPARg homodimer (NR concentration 180 nM)
How it was run: as §1

[6] = test system: PXR:RXRa (NR concentration 270 nM, RXRa partner concentration 90 nM)
How it was run: as §1

[7] = test system: PXR homodimer (NR concentration 270 nM)
How it was run: as §1

[8] = test system: RARa:RXR (NR concentration 270 nM, RXRa partner concentration 90 nM)
How it was run: as §1

[9] = test system: RARa homodimer (NR concentration 270 nM)
How it was run: as §1

[10] = test system: RARb:RXRa (NR concentration 270 nM, RXRa partner concentration 90 nM)
How it was run: as §1

Sequence	PBM binding z-score [1]	PBM binding z-score [2]	PBM binding z-score [3]	PBM binding z-score [4]	PBM binding z-score [5]	PBM binding z-score [6]	PBM binding z-score [7]	PBM binding z-score [8]	PBM binding z-score [9]	PBM binding z-score [10]
CAAACTAGGACAAGGTCAAAGTCGGTTTGTGCCA	5.64	5.61	1.68	1.21	2.27	4.44	1.41	4.44	0.511	3.83
CGAACTACGTCATTGACAGGACAGTGAATAGTAA	-0.246	-0.155	0.611	0.69	0.0858	-0.217	0.0481	-0.22	0.592	-0.0589
GCGACTGGGGAATCAGCAGGTTACCATAACTTAA	0.44	0.213	-0.564	-0.355	-0.3	-0.375	-0.366	-0.13	-0.219	-0.211
CCGACTGGGGCAAAAAGGTTACCATACCATCCGG	2.47	2.82	-0.595	-1.12	0.536	1.1	-0.0306	1.87	0.158	2.05
GATACAGGGTCAGCTAGAGGCGAGAGTATGGAAA	1.45	2.17	-0.6	-0.459	1.77	2.25	-0.498	3.52	0.0279	4.1
CGTCAAAGTGCAACTAAGGTAACGTAAAGCACGC	0.000169	0.492	-0.123	-0.228	0.0705	1.55	0.00934	2.04	-0.027	2.07
TCTTGTAGATCAAAGTTTAAGAAAGCCGAAGCCT	2.31	1.66	0.921	0.574	0.293	0.685	0.403	0.864	0.333	0.69
TAGCCGAGGTCATGGGCCAGTATACCACGCGAAC	1.94	4.59	1.31	0.953	2.7	5.24	0.728	5.62	0.741	5.01
TCTGCTAGGTCAACGATGGTCAGCTAATCTGCTA	4.23	4.22	0.762	0.898	1.44	1.67	-0.856	2.46	-0.93	4.01
AGTATTAGTTGAGACGAGGGCAACCGATAGGTTG	-0.068	0.769	0.458	0.336	0.923	1.63	0.87	1.01	1.25	1.2
TCTAGTTGGTCAAAGGTCACAGACTCGAAATGCG	3.8	6.51	1.4	1.43	5.86	6.19	1.54	7.67	3.5	5.12
TCTAGTTGGTCACGGAGGTCAAACACGACGGGTA	2.37	3.95	0.658	0.77	3.43	5.11	2.87	5.16	1.13	3.9
GATACAGGGTCAAGGCCAGAGGACGCGTATTGAT	2.29	3.97	0.837	0.968	2.75	3.68	0.296	4.56	1.16	4.44
TCTTGTAGATCAGAGGTTAAGAAAGCCGAAGCCT	1.58	2.04	0.138	0.179	0.818	0.951	-0.359	1.48	-0.453	0.915
GCGACTGGGCCAAAGCAGGTTACCATAAGGTTGG	2.12	1.67	-1.03	-0.738	-0.482	-0.203	-0.655	0.347	-0.649	-0.0107
ATACCAAGGTGATTGTGAGGTCGTTGATACTAAC	0.693	1.27	0.771	0.654	1.27	3.13	2.05	2.22	0.72	1.41
TCTCGGCGGACACGAAGGTCAGAGCTTTCCAGAG	0.413	0.291	-0.613	-1.55	0.53	1.09	-0.42	1.09	-0.212	2.45
GCTAGAAGGCCATTTGGGTCACTCAATGACGGGC	1.13	1.97	-0.158	-0.532	0.149	1.19	1.2	1.08	-0.572	2.2
GCTGCTATGTCAGGTTGGTCAGCTAACGGGTACG	0.218	-0.36	-0.641	-1.12	-0.452	-0.319	-0.426	-0.149	-0.632	0.458
TCGAGTAGGTTATGGGCATTCAGAATGGCGTCGA	1.95	1.36	-0.529	-0.999	0.0273	-0.316	-0.754	-0.148	-0.374	0.453
TCTTGTAGCTCAATAGAGGTTAAGAAAGTGCGCT	0.915	0.506	0.592	0.551	-0.185	2.46	-0.163	1.28	-0.147	0.573
CCATACAGGTGAGAAGGTAACTCAGCCTCGATTA	2.08	1.63	0.397	0.148	0.629	0.166	0.14	0.725	1.02	0.628

Sequence	PBM binding z-score [1]	PBM binding z-score [2]	PBM binding z-score [3]	PBM binding z-score [4]	PBM binding z-score [5]	PBM binding z-score [6]	PBM binding z-score [7]	PBM binding z-score [8]	PBM binding z-score [9]	PBM binding z-score [10]
ATCTCTCGGTAACAAGTTCAGTGAAAGAGAGGAC	-0.852	0.6	0.792	1.21	0.807	1.46	1.77	0.694	0.38	1.49
GGAACGAGGGCATTCGAGTTAATAGCATGGCGAT	3.25	2.26	-0.564	-0.5	0.00587	3.48	0.437	0.742	-0.33	1.8
GCTTACGGGTCAAAGGTTATAGGATGAATAGAAT	4.59	5.81	2.01	1.61	3.34	6.34	0.559	8.36	1.33	4.59
CAAACTAGGCCACAGAGGTCAAAGTCCGTGCGTA	7.36	7.37	2.08	0.00435	3.3	5.81	4.73	6.18	0.998	4.29
TGTCAAAGTTCAAAGTTAACGTAAGTATCCACAC	0.374	4.24	1.16	1.99	2.65	5.04	4.24	4.46	1.12	5.12
TCGAGTAGGTTACAAATGGGGCATTCAGCTTTCT	3.56	3.01	0.207	-0.201	0.131	0.0276	-0.499	0.475	0.267	0.54
TCTAGCAGGCCAGGGGGTCACTCAAGAGGTACGG	1.72	3.02	2.08	1.84	2.2	4.43	0.579	5.03	0.104	3.16
TGAATGAGGTTAAAGACCAGGGAACGTGGCGTCG	1.75	2.7	1.19	0.401	0.683	1.08	-0.0383	2.17	0.0679	1.84
TCATATAGGTAGAGGTGAAAGTCGAACGATATGA	2.29	2.16	2	0.275	0.614	0.78	0.269	1.22	0.173	1.31
TCATATAGGTAAAGATGAAAGTCGAACGATATGA	3.2	1.97	1.28	0.63	-1.18	-0.0573	-0.0684	0.268	0.0923	0.318
TATCGGAGGACACGAAGGTCAGAGCTTTCCAGAG	0.135	1.54	-0.485	-0.6	1.67	1.9	1.2	2.05	0.593	3.22
ATATGTAGGGTACATCCGGGTCATTCAGGCTATG	5.82	6.25	2.33	1.87	1.74	4.11	9.27	3.12	0.779	1.73
CAAACTAGGTCACGGGAAGGTCAAAGTCCGCATG	8.72	9.17	2.85	3.73	5.61	5.97	1.41	7.17	1.78	5.43
ATCGAAAGGTCGAAGGTGAATATACCCACCCGAA	0.205	2.75	0.488	1.25	2.07	3.5	0.328	5.15	0.699	4.04
TCGAGGAGGTTACCAATGGGGCATTCAGCTTTCT	1.15	1	-0.386	-0.775	0.8	1.05	-0.411	1.43	-0.136	1.67
TCATATAGGTAAGGGTGAAAGTCGAACGATATGA	2.65	2.84	1.53	1.28	1.03	0.664	0.181	1.14	0.462	1.13
TCTATTAGTTGAAGGACAACCGACGAGTCCGTTT	2.84	0.286	0.961	1.19	1.31	1	1.09	0.65	1.51	0.981
ATCTCTAGGTAAGACTCAGTTGAGTGAAGAACGC	1.79	0.839	0.212	0.517	0.307	-0.135	0.188	-0.38	0.696	0.11
ATATGTCGGTTAGCTGGGGTCATTCAGACTAGGC	1.3	2.25	0.889	0.777	1.85	5.49	3.48	5.05	0.853	2.62
TCATATAGGTAGATGCTAGGTGAAAGTCCGATCT	2.54	0.996	0.387	0.246	0.348	0.415	0.366	0.657	0.534	0.174
GCTAATTGGTCAGTAAAAGGTCACACACCGGTCG	1.17	3.09	0.371	1.23	3.29	4.83	1.25	5.26	2.18	4.66
TAGTCTAGGTCAGATCGGGCCAGTATACGCTATA	4.19	4.5	1.78	1.67	1.18	1.33	-0.0787	1.54	-0.273	3.25
